PubChem BioAssay (NCATS)
Several values for one entry are separate records, joined by “and”; a condition that tells them apart may be missing. Identical values can stand only once. Records with an inconclusive call do not appear. Activity calls are given as the source filed them. Unless noted, the call rests on the fitted dose curve; in most records, active means well fitted curve in the direction sought with a large enough effect; inconclusive means small, poorly fitted or top-dose-only effect, or another doubt; inactive means no such curve, though single readings can be large; an effect the other way counts as inactive or inconclusive.

What was measured:
[1] = Cell Viability - BJ (AID 421; calls by dose curve;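 further: potency means the concentration at half of the fitted maximal effect; cells exposed to compound for 40 hours at 37 °C before readout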); conditions: BJ fibroblast viability, qHTS
In short: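 Luminescent ATP signal (CellTiter-Glo, 20 min at room temperature) served as the read-out of viable BJ cells after 40 hours of compound treatment. Responses were scaled between DMSO and 100 uM tamoxifen, and AC50 values were obtained by Hill modeling.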

[2] = Cell Viability - HepG2 (AID 433; calls by dose curve;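 further: potency means the concentration at half of the fitted maximal effect; potency for ATP loss meaning cytotoxicity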); conditions: qHTS
In short: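 In this qHTS format, a 40 h, 37 °C compound incubation of HepG2 cells in complete medium precedes a 20 min CellTiter-Glo step at room temperature. Tamoxifen and doxorubicin serve as positive controls; Hill-equation fits yield AC50.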

[3] = Cell Viability - MRC5 (AID 434; calls by dose curve;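 further: potency means the concentration at half of the fitted maximal effect; potency reflects cytotoxicity seen as loss of intracellular ATP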); conditions: MRC5 lung fibroblast viability, qHTS
In short: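 ATP luminescence read-out (CellTiter-Glo, 20 min RT) after 40 hr, 37 °C compound exposure of 1500 MRC5 cells/well. Data normalized to DMSO (basal) and 100 uM tamoxifen (100% inhibition); AC50 from standard Hill equation.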

[4] = Cell Viability - SK-N-SH (AID 435; calls by dose curve;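 further: potency means the concentration at half of the fitted maximal effect; compound exposure lasted 40 h at 37 °C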); conditions: SK-N-SH neuroblastoma cell viability qHTS
In short: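 Human neuroblastoma line, 40 h exposure at 37 °C, ATP quantified via luciferase luminescence; DMSO and 100 uM tamoxifen define 0 and 100% inhibition for AC50 fitting.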

[5] = Cell Viability - N2a (AID 540); conditions: N2a mouse neuroblastoma cell viability; at 92.2 µM (top of the series);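 further: plate controls were DMSO alone for no effect and tamoxifen control for full effect; nearly all actives have a fitted effect of over 45% in size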
In short: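 CellTiter-Glo ATP luminescence, read 20 min after reagent at room temperature, reported viability following 40 h compound treatment at 37 °C. N2a mouse neuroblastoma cells seeded 1500/well; Hill equation gave AC50.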

[6] = Cell Viability - HUV-EC-C (AID 542); conditions: HUV-EC-C endothelial cell viability, qHTS; series mostly up to 92.2 µM; further: on the % scale 0 is the no-effect control and ±100 the full control effect; nearly all actives have a fitted effect of over 35% in size
In short: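 CellTiter-Glo luminescence measured ATP loss in HUV-EC-C cells (1000/well) after 40 hr compound exposure at 37 °C, in complete culture medium. Concentration-response data were Hill-fitted to give AC50.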

[7] = Cell Viability - SH-SY5Y (AID 544); conditions: SH-SY5Y neuroblastoma cell viability; viability change, negative = cytotoxic: at 92.2 µM (top of the series);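 further: 0% = DMSO alone and -100% = 100 µM tamoxifen; nearly all actives have a fitted effect of over 55% in size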
In short: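 Cytotoxicity measured via ATP-dependent luciferase luminescence (CellTiter-Glo) following 40 h, 37 °C exposure of 1500 SH-SY5Y cells per well. Concentration-response data were fitted with the standard Hill equation to give AC50.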

[8] = Cell Viability - Renal Proximal Tubule (AID 545); conditions: renal proximal tubule cells viability; at 91.7 µM (top of the series), primary cells of rat origin unless noted;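 further: 0% = DMSO only and -100% = 100 µM tamoxifen; nearly all actives have a fitted effect of over 40% in size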
In short: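 In this qHTS format, normal rat kidney-derived proximal tubule cells in complete culture medium receive compound titrations, then sit 40 hours at 37 °C before luciferase-based ATP quantitation; potency is reported as AC50 from concentration-response curves.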

[9] = Cell Viability - Mesenchymal (AID 546); conditions: mesenchymal cells viability, qHTS; series mostly up to 91.7 µM;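 further: cells exposed to compound for 40 hours before reading; 0% = DMSO only and -100% = 100 µM tamoxifen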
In short: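 Human renal mesenchymal cells (glomerulus-derived), 1000 cells/well, 5 hr 37 °C pre-incubation; compound 40 hr, 37 °C; CellTiter-Glo, 20 min RT; luminescence; AC50 via Hill equation.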

[10] = qHTS Assay for Identification of Small Molecule Inducers of Hypoxia Response (AID 2120; active means well fitted curve in the direction sought with a large enough effect in the signal ratio, with a control signal flat, not every such curve was filed as active; the % refers to the signal ratio; further: 0% is about no effect); conditions: hypoxia response reporter cells, beta-lactamase ratio readout; series mostly up to 104 µM
In short: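 Reporter induction read as the CCF4 blue/green (460nm/530nm) emission ratio after 2.5 h dye loading at room temperature. ME-180 HRE-beta-lactamase cells received titrated compounds for 17 h at 37 degrees Celsius; AC50 values derived.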

[11] = molecular target: Voltage-gated inwardly rectifying potassium channel KCNH2 (Homo sapiens) (UniProt Q12809); assay: qHTS Assay for Small Molecule Inhibitors of the Human hERG Channel Activity (AID 588834); conditions: U2OS BacMam hERG, FluxOR thallium flux fluorescence; series mostly up to 92.2 µM;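 further: top concentration of the series differs between compounds; on the % scale 0 is the no-effect control and ±100 the full control effect; lower thallium flux fluorescence means stronger hERG block; nearly all actives have a fitted effect of over 50% in size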
In short: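 Homogeneous FluxOR thallium flux assay using hERG-expressing U2OS cells (BacMam). Compound treatment about 10 minutes preceded stimulation; reduced fluorescence taken as channel block.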

[12] = qHTS assay for small molecule disruptors of the mitochondrial membrane potential - 1 hr assay (AID 651754; calls by dose curve; further: on the % scale 0 is the no-effect control and ±100 the full control effect; nearly all actives have a fitted effect of over 35% in size); conditions: series mostly up to 92.2 µM
In short: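 Mitochondrial potential in living HepG2 cells after 1 hr compound treatment at 37C was read with Mito-MPS dye added for a further 30 min. Red aggregate and green monomer fluorescence were measured; loss of potential leaves dye as cytoplasmic monomers.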

[13] = molecular target: Peroxisome proliferator-activated receptor alpha (Homo sapiens) (UniProt Q07869); assay: qHTS assay for small molecule agonists of the peroxisome proliferator-activated receptor alpha (PPARalpha) signaling pathway (AID 651778); conditions: PathHunter PPARalpha complementation, chemiluminescence, 6 h; stronger effect = higher value; further: % of control where 0% means no effect
In short: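 Enzyme-fragment complementation assay in which ligand-bound PPARalpha translocates and forms an active enzyme that generates chemiluminescence. Cells were plated overnight, exposed to compound for 6 hr at 37 C, and then given detection reagent for 60 min at room temperature.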

[14] = qHTS assay for small molecule agonists of the antioxidant response element (ARE) signaling pathway measured by Nrf2-dependant transcriptional activity (AID 720636; active means well fitted curve in the direction sought with a large enough effect in the repeat runs; an effect the other way counts as inactive or inconclusive;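 further: HepG2 cells with an ARE-driven luciferase reporter; % of control where 0% means no effect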); conditions: ARE-luc HepG2, Nrf2 luciferase reporter, 16 h; series mostly up to 92.4 µM
In short: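 First, ARE-luc HepG2 cells attached for 6 hr at 37 C in 1% dialyzed FBS medium. Next, compound or DMSO was added and incubated 16 hr. Finally, ONE-Glo reagent was added and luminescence measured after 30 min.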

[15] = qHTS assay for small molecule agonists of the antioxidant response element (ARE) signaling pathway measured by Nrf2-dependant transcriptional activity - cell viability counter screen (AID 720653; active means well fitted curve in the direction sought with a large enough effect in the repeat runs; an effect the other way counts as inactive or inconclusive; further: on the % scale 0 is the no-effect control and ±100 the full control effect); conditions: ARE-bla HepG2 viability, CellTiter-Glo ATP luminescence, 16 h; stronger effect = lower value
In short: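 ARE-bla HepG2 cells treated with compounds for 16 h at 37C; this counter screen measures viability as intracellular ATP by CellTiter-Glo luminescence after 30 min at room temperature.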

[16] = qHTS assay for cell viability of HEK293 cells (AID 743288); conditions: ATP luminescence (CellTiter-Glo), 18 h; max response: stronger effect = lower value; further: on the % scale 0 is the no-effect control and ±100 the full control effect; nearly all actives have a fitted effect of over 50% in size
In short: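 HEK293, 18 h, 37 C, ATP luminescence. Cells at 2,000/well were allowed at least 5 h to settle before dosing; CellTiter-Glo developed 30 min at RT.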

[17] = qHTS assay for cell viability of the p53RE-bla HCT-116 cell line (AID 743292); conditions: p53RE-bla HCT-116 viability, ATP luminescence, 16 h; series mostly up to 95 µM; further: on the % scale 0 is the no-effect control and ±100 the full control effect; nearly all actives have a fitted effect of over 55% in size
In short: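 Quantitative high-throughput format: compounds in DMSO were pinned onto p53RE-bla HCT-116 cells (4,000/well) and incubated 16 h at 37 C. Total intracellular ATP, read by CellTiter-Glo luminescence, reflects viable cell number.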

[18] = molecular target: Peroxisome proliferator-activated receptor delta (Homo sapiens) (UniProt Q03181); assay: qHTS assay for small molecule agonists of peroxisome proliferator-activated receptor delta signaling (AID 588534; calls by dose curve;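 further: 0% = DMSO basal wells and 100% = positive control agonist at 10 µM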); conditions: HEK293T PPARdelta-UAS-bla, beta-lactamase ratio, 18 h; series mostly up to 76.7 µM
In short: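 Agonist-mode beta-lactamase reporter readout (CCF4 dye, 2 h at RT) after 18 h at 37 °C exposure to a titration; Hill-equation fitting gave EC50 and maximal response.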

Sequence of Peroxisome proliferator-activated receptor alpha (Homo sapiens) (Q07869 whole entry, looked up, the tested form may be a part): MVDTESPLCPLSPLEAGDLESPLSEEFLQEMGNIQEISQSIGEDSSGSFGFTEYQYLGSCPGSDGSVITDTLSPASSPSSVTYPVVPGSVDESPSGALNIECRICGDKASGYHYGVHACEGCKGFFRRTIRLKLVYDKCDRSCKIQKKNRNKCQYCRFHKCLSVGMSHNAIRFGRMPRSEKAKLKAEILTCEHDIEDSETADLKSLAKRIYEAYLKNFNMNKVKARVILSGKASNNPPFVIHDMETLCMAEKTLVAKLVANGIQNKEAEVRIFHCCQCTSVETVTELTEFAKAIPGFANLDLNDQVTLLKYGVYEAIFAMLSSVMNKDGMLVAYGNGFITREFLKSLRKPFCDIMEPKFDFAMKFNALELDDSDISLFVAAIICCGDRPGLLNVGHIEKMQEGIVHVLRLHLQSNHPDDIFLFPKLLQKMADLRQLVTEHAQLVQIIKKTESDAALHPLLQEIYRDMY
Sequence of Peroxisome proliferator-activated receptor delta (Homo sapiens) (Q03181 whole entry, looked up): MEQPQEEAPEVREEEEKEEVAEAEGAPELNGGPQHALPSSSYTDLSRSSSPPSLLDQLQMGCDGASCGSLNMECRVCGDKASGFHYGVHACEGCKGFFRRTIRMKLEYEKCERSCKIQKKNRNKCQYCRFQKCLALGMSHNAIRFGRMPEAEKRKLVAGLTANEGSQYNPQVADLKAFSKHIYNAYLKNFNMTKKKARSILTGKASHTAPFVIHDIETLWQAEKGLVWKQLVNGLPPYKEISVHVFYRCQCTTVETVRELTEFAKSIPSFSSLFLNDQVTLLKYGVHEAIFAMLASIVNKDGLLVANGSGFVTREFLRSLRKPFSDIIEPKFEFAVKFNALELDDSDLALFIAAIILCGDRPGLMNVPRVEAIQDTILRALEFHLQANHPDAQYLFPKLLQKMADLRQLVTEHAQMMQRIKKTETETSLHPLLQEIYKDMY
Sequence of Voltage-gated inwardly rectifying potassium channel KCNH2 (Homo sapiens) (Q12809 whole entry, looked up): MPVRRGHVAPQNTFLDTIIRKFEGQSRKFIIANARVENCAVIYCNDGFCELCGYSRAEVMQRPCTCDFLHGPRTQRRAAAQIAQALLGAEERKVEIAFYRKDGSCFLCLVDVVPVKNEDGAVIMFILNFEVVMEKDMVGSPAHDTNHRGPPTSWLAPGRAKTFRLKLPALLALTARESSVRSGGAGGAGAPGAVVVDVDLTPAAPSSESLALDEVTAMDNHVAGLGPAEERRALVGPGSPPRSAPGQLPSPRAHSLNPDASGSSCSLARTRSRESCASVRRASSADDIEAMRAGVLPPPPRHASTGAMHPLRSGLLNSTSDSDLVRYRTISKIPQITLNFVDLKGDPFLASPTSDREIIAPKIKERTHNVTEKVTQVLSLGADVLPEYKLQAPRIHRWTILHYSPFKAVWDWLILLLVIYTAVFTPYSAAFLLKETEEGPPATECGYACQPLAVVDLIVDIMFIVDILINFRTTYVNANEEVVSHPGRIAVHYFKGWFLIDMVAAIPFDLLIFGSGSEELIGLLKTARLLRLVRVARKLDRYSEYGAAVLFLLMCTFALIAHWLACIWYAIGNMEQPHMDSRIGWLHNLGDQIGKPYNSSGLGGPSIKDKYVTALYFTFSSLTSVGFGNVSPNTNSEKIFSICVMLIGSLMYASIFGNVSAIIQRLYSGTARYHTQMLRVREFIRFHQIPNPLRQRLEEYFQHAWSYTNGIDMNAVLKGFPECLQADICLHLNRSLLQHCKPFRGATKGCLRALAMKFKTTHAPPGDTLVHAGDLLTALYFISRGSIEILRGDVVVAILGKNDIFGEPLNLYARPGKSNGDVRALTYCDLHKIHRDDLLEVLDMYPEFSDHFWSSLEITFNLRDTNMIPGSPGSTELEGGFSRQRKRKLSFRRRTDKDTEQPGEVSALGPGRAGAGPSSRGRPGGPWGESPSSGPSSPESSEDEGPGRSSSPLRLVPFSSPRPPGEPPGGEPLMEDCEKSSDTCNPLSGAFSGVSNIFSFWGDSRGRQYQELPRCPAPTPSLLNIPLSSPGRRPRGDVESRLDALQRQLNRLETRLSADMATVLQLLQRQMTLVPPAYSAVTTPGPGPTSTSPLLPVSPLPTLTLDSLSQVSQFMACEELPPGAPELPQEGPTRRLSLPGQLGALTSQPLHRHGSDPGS

COc1ccc(C=O)cc1OC
inactive: Potency [1] > 92 µM | Potency [2] > 92 µM | Potency [3] > 92 µM | Potency [4] > 92 µM | activity change, negative = cytotoxicity [5] -19.3% | Potency [6] | Potency [7] | activity change, negative = cytotoxicity [8] -7.47% | outcome [9] | outcome [10] | Potency [11] | Potency [12] | max response [13] 0.927% and -2.24% | outcome [14] | max response [15] -2.79% and -2.46% | max response [16] -6.04% and -11.4% | Potency [17]

C=C(C)C(=O)OCC1CO1 (stereo unspecified)
inactive: Potency [1] > 92 µM | Potency [2] > 92 µM | Potency [3] > 92 µM | Potency [4] > 92 µM | activity change, negative = cytotoxicity [5] -4.08% | Potency [6] | Potency [7] | activity change, negative = cytotoxicity [8] -4.58% | outcome [9] | outcome [10] | outcome [18] | Potency [11] | Potency [12] | max response [13] -4.83% | outcome [14] | max response [15] 1.28% | max response [16] 3.25% | Potency [17]

c1ccc2c(c1)CCCC2
inactive: Potency [1] > 92 µM | Potency [2] > 92 µM | Potency [3] > 92 µM | Potency [4] > 92 µM | activity change, negative = cytotoxicity [5] 9.97% | Potency [6] | Potency [7] | activity change, negative = cytotoxicity [8] -0.896% | outcome [9] | outcome [10] | Potency [11] | Potency [12] | max response [13] -0.424% | outcome [14] | max response [15] -5.84% | max response [16] -7.83% | Potency [17]

C=CC(=O)OCC
inactive: Potency [1] > 92 µM | Potency [2] > 92 µM | Potency [3] > 92 µM | Potency [4] > 92 µM | activity change, negative = cytotoxicity [5] -4.3% | Potency [6] | Potency [7] | activity change, negative = cytotoxicity [8] 0.0849% | outcome [9] | outcome [10] | outcome [18] | Potency [11] | Potency [12] | max response [13] -5.18% | outcome [14] | max response [15] -9.08% | max response [16] -0.244% | Potency [17]

O=NN(c1ccccc1)c1ccccc1
inactive: Potency [1] > 92 µM | Potency [2] > 92 µM | Potency [3] > 92 µM | Potency [4] > 92 µM | activity change, negative = cytotoxicity [5] 2.63% | Potency [6] | Potency [7] | activity change, negative = cytotoxicity [8] -4.13% | outcome [9] | outcome [10] | outcome [18] | Potency [11] | Potency [12] | max response [13] 3.69% and -0.619% | outcome [14] | max response [15] -4.67% and 8.95% | max response [16] -0.72% and 1.61% | Potency [17]

OCC1CO1 (stereo unspecified)
inactive: Potency [1] > 92 µM | Potency [2] > 92 µM | Potency [3] > 92 µM | Potency [4] > 92 µM | activity change, negative = cytotoxicity [5] -10.8% | Potency [6] | Potency [7] | activity change, negative = cytotoxicity [8] 4.62% | outcome [9] | outcome [10] | outcome [18] | Potency [11] | Potency [12] | max response [13] -0.572% and -0.317% | outcome [14] | max response [15] -5.57% and 1.53% | max response [16] -3.99% and -2.83% | Potency [17]
